The source made the active and inactive calls. Unless noted, calls come from the whole dose curve.
Legend:
[1] = target: Estrogen receptor (Homo sapiens) (UniProt P03372); assay: qHTS assay for small molecule antagonists of estrogen receptor alpha signaling (AID 588513; active = well fitted curve in the direction sought with a large enough effect in the signal ratio, with a control signal flat, not every such curve was filed as active; inconclusive = small, poorly fitted or top-dose-only effect, or effect the other way, or a change in a side signal; inactive = no such curve, though single readings can be large or run the other way; the % refers to the signal ratio; note: potency is the fitted concentration of half-maximal effect)
How it was run: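 Antagonist-mode qHTS in ER-alpha-UAS-bla HEK 293 cells: compound titration, 0.5nM estradiol for 18 h, CCF4 fluorescence, Hill-derived IC50.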

[2] = target: Glucocorticoid receptor (Homo sapiens) (UniProt P04150); assay: qHTS assay for small molecule agonists of glucocorticoid receptor signaling (AID 588532; active = well fitted curve in the direction sought with a large enough effect in the signal ratio, with a control signal flat; inconclusive = small, poorly fitted or top-dose-only effect, or a change in a side signal; inactive = no such curve, though single readings can be large or run the other way; the % refers to the signal ratio;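 note: 100% = dexamethasone at 0.1 µM and 0% = DMSO only wells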); details: HeLa MMTV-bla, beta-lactamase ratio, agonist, 18 h; activation: stronger effect = higher value, percent of dexamethasone control, DMSO zero
How it was run: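 Quantitative HTS using CellSensor MMTV-bla HeLa cells in charcoal/dextran-treated serum; compounds tested up to 92 uM. After 18 h at 37 C, CCF4 dye reported reporter induction.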

[3] = target: Peroxisome proliferator-activated receptor delta (Homo sapiens) (UniProt Q03181); assay: qHTS assay for small molecule agonists of peroxisome proliferator-activated receptor delta signaling (AID 588534);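 note: 0% = DMSO basal wells and 100% = positive control agonist at 10 µM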
How it was run: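 Titration series tested in agonist mode on beta-lactamase reporter cells; 18 hrs at 37 C after a 5 hr pre-incubation. Readout: CCF4 fluorescence, 2 hrs RT. Hill equation gives EC50 and maximal response.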

[4] = target: Vitamin D3 receptor (Homo sapiens) (UniProt P11473); assay: qHTS assay for small molecule antagonists of vitamin D receptor signaling (AID 588541);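 note: receptor activated by calcitriol during compound treatment; series mostly up to about 77 µM; % is set by controls: 0 for no effect and ±100 for the full control effect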
How it was run: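 Antagonist-mode beta-lactamase reporter assay: HEK293T VDR-UAS-bla cells were exposed to titrated compound alongside 1-alpha,25-dihydroxyvitamin D3 at 3 nM final for 16 h. Values were normalized to the 50 nM agonist control and DMSO basal, with IC50 and efficacy from Hill equation fits.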

[5] = target: Vitamin D3 receptor (Homo sapiens) (UniProt P11473); assay: qHTS assay for small molecule agonists of vitamin D receptor signaling (AID 588543);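 note: 0% = DMSO basal and 100% = reference agonist control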
How it was run: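 Measured: β-lactamase reporter activity (CCF4, 405 nm excitation, 460/530 nm emission) in HEK293T VDR-UAS-bla cells after 16 h compound exposure at 37 °C. Normalization against 50 nM 1α,25-dihydroxyvitamin D3 and DMSO; Hill-fit EC50.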

[6] = qHTS assay for small molecule agonists of retinoid X receptor alpha signaling (AID 588544); details: HEK293T RXRa-UAS-bla, beta-lactamase reporter, 18 h; 530 nm emission; note: potency is the fitted concentration of half-maximal effect;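 for activation: 0% = DMSO basal wells and 100% = reference agonist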
[7] = target: Retinoic acid receptor RXR-alpha (Homo sapiens) (UniProt P19793); assay: as above
[8] = target: Thyroid hormone receptor beta (Homo sapiens) (UniProt P10828); assay: qHTS assay for small molecule agonists of thyroid hormone receptor beta signaling (AID 588545);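 note: 0% = DMSO only and 100% = 10 nM T3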
How it was run: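 TR-UAS-bla GripTite HEK 293 cells (2500/well, medium with 2% charcoal/dextran FBS) were treated in agonist mode for 18 h at 37 C, titrated. Beta-lactamase was read by CCF4 ratio after 2 h; normalized to 10 nM T3 (100%) and DMSO, Hill-fitted for EC50 and efficacy.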

[9] = qHTS assay for small molecule antagonists of retinoid X receptor alpha signaling (AID 588546; active = well fitted inhibition curve with a large enough effect in the signal ratio, with a control signal flat, not every such curve was filed as active; inconclusive = small, poorly fitted or top-dose-only effect, or effect the other way, or a change in a side signal; inactive = no such curve, though single readings can be large or run the other way; the % refers to the signal ratio;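 note: cells stimulated with 9-cis-retinoic acid as agonist; % is set by controls: 0 for no effect and ±100 for the full control effect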); details: HEK293T RXRa-UAS-bla, beta-lactamase ratio, antagonist mode; measured here: W530 green channel, cytotoxicity proxy
How it was run: (§1)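 Beta-lactamase reporter inhibition, read as CCF4 fluorescence ratio (ex 405, em 460/530 nm) after 2 h at RT. HEK293T UAS-bla cells, 2500/well, were stimulated with 9-cis-RA at 500 or 100 nM final alongside test compound for 18 h at 37 C.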

[10] = target: Retinoic acid receptor RXR-alpha (Homo sapiens) (UniProt P19793); assay: as above; details: HEK293T RXRa-UAS-bla, beta-lactamase ratio, antagonist mode
How it was run: as §1

[11] = qHTS assay for small molecule activators of the p53 signaling pathway (AID 651743; active = well fitted activation curve with a large enough effect in the signal ratio, not every such curve was filed as active; inconclusive = small, poorly fitted or top-dose-only effect, or a change in a side signal; the % refers to the signal ratio; note: series mostly up to about 92 µM; % of control where 0% means no effect); details: HCT-116 p53RE-bla, beta-lactamase FRET ratio, 16 h; activation: stronger effect = higher value
How it was run: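 A beta-lactamase reporter under p53 response element control, stably carried by HCT-116 cells, reported pathway activation. Test compounds were applied for 16 hours at 37 C, and fluorescence was measured 2 hours after adding the B/G FRET substrate.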

[12] = qHTS assay for environmental chemicals that activate the Aryl hydrocarbon Receptor (AhR) signaling pathway (AID 651777; active = well fitted curve in the direction sought with a large enough effect; inconclusive = small, poorly fitted or top-dose-only effect, or another doubt; inactive = no such curve, though single readings can be large; an effect the other way counts as inactive or inconclusive; note: % of control where 0% means no effect; nearly all actives have a fitted effect of over 15% in size); details: 1A2-DRE human hepatoma cells, luciferase, 24 h; activation: stronger effect = higher value
How it was run: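 Reporter gene assay: hepatoma cells with DRE/CYP1A2-luciferase, 24 hr compound incubation at 37 C, 5% CO2, luminescence after One-Glo (30 min, RT).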

[13] = target: Peroxisome proliferator-activated receptor alpha (Homo sapiens) (UniProt Q07869); assay: qHTS assay for small molecule agonists of the peroxisome proliferator-activated receptor alpha (PPARalpha) signaling pathway (AID 651778; active = well fitted curve in the direction sought with a large enough effect; inconclusive = small, poorly fitted or top-dose-only effect, or another doubt; inactive = no such curve, though single readings can be large; an effect the other way counts as inactive or inconclusive; note: % of control where 0% means no effect); details: PathHunter PPARalpha complementation, chemiluminescence, 6 h; max response: stronger effect = higher value
How it was run: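 Chemiluminescence from complemented enzyme reported PPARalpha activation in cells after 6 hr of compound treatment at 37 C. The detection reagent was incubated for 60 min at room temperature, and compounds were scored as agonists.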

[14] = qHTS assay for small molecule agonists of the antioxidant response element (ARE) signaling pathway measured by Nrf2-dependant transcriptional activity (AID 720636; active = well fitted curve in the direction sought with a large enough effect in the repeat runs; inconclusive = weak or mixed curves; inactive = no such curve, though single readings can be large; an effect the other way counts as inactive or inconclusive;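 note: HepG2 cells with an ARE-driven luciferase reporter; % of control where 0% means no effect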)
How it was run: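 Nrf2-dependent transcription is measured in ARE-luc HepG2 cells: compound is applied for 16 hr at 37 C after a 6 hr attachment period, and luciferase activity is quantified by luminescence using ONE-Glo.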

[15] = qHTS assay for small molecule agonists of the antioxidant response element (ARE) signaling pathway measured by Nrf2-dependant transcriptional activity - cell viability counter screen (AID 720653; active = well fitted curve in the direction sought with a large enough effect in the repeat runs; inconclusive = weak or mixed curves; inactive = no such curve, though single readings can be large; an effect the other way counts as inactive or inconclusive; note: % is set by controls: 0 for no effect and ±100 for the full control effect); details: ARE-bla HepG2 viability, CellTiter-Glo ATP luminescence, 16 h; max response: stronger effect = lower value
How it was run: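 Cytotoxicity counter screen: intracellular ATP quantified by CellTiter-Glo luminescence in the same ARE-bla HepG2 plates, after 16 h compound exposure and a 2 h beta-lactamase substrate step.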

[16] = qHTS assay for cell viability of HEK293 cells (AID 743288; active = well fitted curve in the direction sought with a large enough effect; inconclusive = small, poorly fitted or top-dose-only effect, or another doubt; inactive = no such curve, though single readings can be large; an effect the other way counts as inactive or inconclusive; note: % is set by controls: 0 for no effect and ±100 for the full control effect; nearly all actives have a fitted effect of over 50% in size); details: ATP luminescence (CellTiter-Glo), 18 h; max response: stronger effect = lower value
How it was run: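 HEK293, 18 h, 37 C, ATP luminescence. Cells at 2,000/well were allowed at least 5 h to settle before dosing; CellTiter-Glo developed 30 min at RT.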

[17] = qHTS assay for cell viability of the p53RE-bla HCT-116 cell line (AID 743292; active = well fitted curve in the direction sought with a large enough effect; inconclusive = small, poorly fitted or top-dose-only effect, or another doubt; inactive = no such curve, though single readings can be large; an effect the other way counts as inactive or inconclusive; note: % is set by controls: 0 for no effect and ±100 for the full control effect; nearly all actives have a fitted effect of over 55% in size)
How it was run: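 ATP-based luminescence, 16 h compound exposure at 37 C, p53RE-bla HCT-116 cells at 4,000/well.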

[18] = target: Nuclear receptor subfamily 1 group I member 2 (Rattus norvegicus) (UniProt Q9R1A7); assay: qHTS assay for small molecule activators of the rat pregnane X receptor (rPXR) signaling pathway (AID 651751; call rule not given here; note: 0% is about no effect); details: rPXR reporter cells, luciferase (One-Glo), 24 h
[19] = target: Thyroid hormone receptor beta (Homo sapiens) (UniProt P10828); assay: qHTS assay for small molecule antagonists of thyroid hormone receptor beta signaling (AID 588547; active = well fitted inhibition curve with a large enough effect in the signal ratio, with a control signal flat, not every such curve was filed as active; inconclusive = small, poorly fitted or top-dose-only effect, or effect the other way, or a change in a side signal; the % refers to the signal ratio;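 note: cells stimulated with 0.4 nM T3 agonist during compound exposure; series mostly up to about 77 µM; % is set by controls: 0 for no effect and ±100 for the full control effect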); details: TR-UAS-bla HEK293, beta-lactamase ratio, antagonist mode, 18 h
How it was run: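 Inhibition of T3-driven (0.4nM final) beta-lactamase reporter activity was measured over 0.59 nM to 92 uM compound after 18 h at 37 C. The cells were GripTite HEK293 TR-UAS-bla in charcoal/dextran-stripped serum, with CCF4 ratio read-out and IC50 from Hill fits.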

[20] = target: Estrogen receptor (Homo sapiens) (UniProt P03372); assay: qHTS assay for small molecule agonists of estrogen receptor alpha signaling (AID 588514);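 note: 0% = vehicle only and 100% = reference agonist; nearly all actives have a fitted effect of over 70% in size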
How it was run: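 Read-out: CCF4 fluorescence from a beta-lactamase reporter in ER-alpha-UAS-bla HEK 293 cells after 18 hrs of compound exposure at 37 C. Normalized to 20 nM 17-beta-estradiol (100%) and DMSO (0%).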

Sequence of Thyroid hormone receptor beta (Homo sapiens) (P10828 whole entry, looked up): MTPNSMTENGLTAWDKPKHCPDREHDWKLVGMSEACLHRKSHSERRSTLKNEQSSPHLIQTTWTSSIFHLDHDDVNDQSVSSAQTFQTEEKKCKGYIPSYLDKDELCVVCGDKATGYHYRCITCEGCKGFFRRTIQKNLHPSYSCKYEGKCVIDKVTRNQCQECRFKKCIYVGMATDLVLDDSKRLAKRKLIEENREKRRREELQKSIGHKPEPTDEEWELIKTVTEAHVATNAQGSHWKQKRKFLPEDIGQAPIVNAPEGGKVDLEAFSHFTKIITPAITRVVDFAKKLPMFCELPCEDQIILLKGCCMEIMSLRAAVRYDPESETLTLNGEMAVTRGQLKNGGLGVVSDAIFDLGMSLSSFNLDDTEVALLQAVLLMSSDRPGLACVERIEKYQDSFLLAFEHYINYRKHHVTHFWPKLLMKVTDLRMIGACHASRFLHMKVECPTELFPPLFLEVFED
Sequence of Vitamin D3 receptor (Homo sapiens) (P11473 whole entry, looked up): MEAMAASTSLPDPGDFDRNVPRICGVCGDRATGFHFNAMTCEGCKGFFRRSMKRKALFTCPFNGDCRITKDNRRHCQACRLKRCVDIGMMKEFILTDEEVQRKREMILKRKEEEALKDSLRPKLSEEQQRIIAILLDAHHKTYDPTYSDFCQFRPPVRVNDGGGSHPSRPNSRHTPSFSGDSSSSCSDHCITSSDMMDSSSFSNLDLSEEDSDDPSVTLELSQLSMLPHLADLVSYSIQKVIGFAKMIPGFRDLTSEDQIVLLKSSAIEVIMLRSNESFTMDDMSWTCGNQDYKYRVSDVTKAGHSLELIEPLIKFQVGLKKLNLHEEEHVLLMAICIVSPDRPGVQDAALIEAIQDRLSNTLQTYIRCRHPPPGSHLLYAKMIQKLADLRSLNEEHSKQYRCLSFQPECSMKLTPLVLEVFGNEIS
Sequence of Peroxisome proliferator-activated receptor delta (Homo sapiens) (Q03181 whole entry, looked up): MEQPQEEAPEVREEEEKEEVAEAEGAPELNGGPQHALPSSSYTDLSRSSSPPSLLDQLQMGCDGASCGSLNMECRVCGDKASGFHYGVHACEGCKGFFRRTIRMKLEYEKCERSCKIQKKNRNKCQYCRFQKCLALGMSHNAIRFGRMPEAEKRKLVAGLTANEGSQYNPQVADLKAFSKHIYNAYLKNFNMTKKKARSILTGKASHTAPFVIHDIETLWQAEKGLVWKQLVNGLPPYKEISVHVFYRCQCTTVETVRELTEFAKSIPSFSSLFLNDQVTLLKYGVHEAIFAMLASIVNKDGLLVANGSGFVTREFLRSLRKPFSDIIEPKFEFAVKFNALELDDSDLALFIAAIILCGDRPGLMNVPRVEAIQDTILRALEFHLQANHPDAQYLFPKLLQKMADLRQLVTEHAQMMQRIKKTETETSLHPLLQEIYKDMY
Sequence of Estrogen receptor (Homo sapiens) (P03372 whole entry, looked up): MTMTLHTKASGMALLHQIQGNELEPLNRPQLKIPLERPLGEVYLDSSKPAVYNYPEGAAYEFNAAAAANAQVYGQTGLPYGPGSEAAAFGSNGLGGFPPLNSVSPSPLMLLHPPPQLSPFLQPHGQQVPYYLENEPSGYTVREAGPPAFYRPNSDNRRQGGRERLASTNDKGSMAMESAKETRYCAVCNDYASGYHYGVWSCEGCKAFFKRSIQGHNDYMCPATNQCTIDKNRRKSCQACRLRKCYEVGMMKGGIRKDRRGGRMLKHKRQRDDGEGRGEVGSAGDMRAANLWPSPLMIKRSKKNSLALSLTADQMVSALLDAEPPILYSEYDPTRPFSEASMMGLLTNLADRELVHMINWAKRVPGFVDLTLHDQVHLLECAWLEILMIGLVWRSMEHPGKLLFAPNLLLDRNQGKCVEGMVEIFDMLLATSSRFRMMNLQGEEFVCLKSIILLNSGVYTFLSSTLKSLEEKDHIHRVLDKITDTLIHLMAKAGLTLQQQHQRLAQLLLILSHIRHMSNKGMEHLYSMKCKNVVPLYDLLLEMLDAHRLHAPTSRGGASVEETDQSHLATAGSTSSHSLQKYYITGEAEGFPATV
Sequence of Glucocorticoid receptor (Homo sapiens) (P04150 whole entry, looked up): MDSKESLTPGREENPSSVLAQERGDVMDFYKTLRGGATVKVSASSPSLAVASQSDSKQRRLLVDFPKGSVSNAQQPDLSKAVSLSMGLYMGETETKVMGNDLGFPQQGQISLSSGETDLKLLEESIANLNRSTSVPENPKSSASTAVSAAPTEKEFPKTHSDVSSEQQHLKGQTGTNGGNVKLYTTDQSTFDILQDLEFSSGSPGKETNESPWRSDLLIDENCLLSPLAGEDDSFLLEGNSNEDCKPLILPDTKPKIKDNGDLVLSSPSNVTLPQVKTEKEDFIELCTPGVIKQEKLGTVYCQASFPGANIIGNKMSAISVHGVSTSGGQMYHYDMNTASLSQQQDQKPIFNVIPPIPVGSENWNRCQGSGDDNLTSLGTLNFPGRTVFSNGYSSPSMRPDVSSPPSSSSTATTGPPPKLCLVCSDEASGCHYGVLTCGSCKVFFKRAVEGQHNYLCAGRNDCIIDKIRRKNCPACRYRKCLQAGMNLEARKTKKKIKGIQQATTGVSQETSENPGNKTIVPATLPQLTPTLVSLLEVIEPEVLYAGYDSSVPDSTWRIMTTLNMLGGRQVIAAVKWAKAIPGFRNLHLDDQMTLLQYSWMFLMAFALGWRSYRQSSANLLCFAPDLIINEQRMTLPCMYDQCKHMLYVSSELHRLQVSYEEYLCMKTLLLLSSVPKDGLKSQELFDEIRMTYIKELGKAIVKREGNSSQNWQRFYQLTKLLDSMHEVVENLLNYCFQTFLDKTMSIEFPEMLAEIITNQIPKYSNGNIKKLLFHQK
Sequence of Peroxisome proliferator-activated receptor alpha (Homo sapiens) (Q07869 whole entry, looked up): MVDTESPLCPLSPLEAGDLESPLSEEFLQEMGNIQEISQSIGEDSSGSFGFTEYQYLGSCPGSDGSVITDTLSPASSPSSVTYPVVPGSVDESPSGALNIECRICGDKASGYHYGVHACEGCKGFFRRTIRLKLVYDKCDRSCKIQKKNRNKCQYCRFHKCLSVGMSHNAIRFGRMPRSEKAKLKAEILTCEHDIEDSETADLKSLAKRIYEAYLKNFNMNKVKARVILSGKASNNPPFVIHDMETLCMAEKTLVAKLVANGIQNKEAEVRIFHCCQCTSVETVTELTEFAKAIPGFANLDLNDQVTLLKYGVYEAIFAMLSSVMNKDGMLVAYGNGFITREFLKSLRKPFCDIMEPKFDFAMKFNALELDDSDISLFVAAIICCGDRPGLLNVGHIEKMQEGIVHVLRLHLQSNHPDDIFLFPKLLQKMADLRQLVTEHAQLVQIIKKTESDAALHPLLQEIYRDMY
Sequence of Retinoic acid receptor RXR-alpha (Homo sapiens) (P19793 whole entry, looked up): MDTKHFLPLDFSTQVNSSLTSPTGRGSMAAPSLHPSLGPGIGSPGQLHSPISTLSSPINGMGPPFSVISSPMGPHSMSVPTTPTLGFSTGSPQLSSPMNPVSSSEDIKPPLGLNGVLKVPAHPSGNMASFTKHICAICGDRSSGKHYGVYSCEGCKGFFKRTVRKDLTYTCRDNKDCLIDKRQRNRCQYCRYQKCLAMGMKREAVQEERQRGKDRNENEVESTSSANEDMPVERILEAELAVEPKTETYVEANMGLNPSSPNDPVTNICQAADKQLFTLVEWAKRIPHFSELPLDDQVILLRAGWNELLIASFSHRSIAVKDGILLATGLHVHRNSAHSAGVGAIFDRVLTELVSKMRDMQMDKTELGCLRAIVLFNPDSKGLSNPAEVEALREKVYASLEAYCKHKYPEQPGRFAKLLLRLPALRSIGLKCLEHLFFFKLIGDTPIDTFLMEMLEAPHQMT
Sequence of Nuclear receptor subfamily 1 group I member 2 (Rattus norvegicus) (Q9R1A7 whole entry, looked up): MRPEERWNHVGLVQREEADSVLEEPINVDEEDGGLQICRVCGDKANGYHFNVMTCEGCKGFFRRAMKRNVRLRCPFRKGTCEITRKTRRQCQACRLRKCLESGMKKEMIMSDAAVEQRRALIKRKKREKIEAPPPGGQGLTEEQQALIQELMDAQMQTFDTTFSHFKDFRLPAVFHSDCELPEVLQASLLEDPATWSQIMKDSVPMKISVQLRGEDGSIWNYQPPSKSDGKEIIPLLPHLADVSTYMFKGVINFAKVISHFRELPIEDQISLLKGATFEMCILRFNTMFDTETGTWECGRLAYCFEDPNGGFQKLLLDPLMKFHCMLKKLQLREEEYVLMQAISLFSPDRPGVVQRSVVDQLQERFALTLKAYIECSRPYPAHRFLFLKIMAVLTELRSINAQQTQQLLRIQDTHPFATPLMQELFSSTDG

CCC/C(=N\OCC)C1=C(O)CC(CC(C)SCC)CC1=O (stereo not drawn)
-1.11%: max response [9]
inactive: Potency [1] | activation [2] -6.86% | outcome [3] | Potency [4] | outcome [5] | Potency [7] | Potency [8] | max response [10] -23% | activation [11] -6.84% | activation [12] 1.24% | max response [13] 0.062% | Potency [14] | max response [15] -2.32% | max response [16] -13.8% | Potency [17] | max response [18] 0.0341%
-4.54%: max response [6]

CNC(=S)S
-26.8%: max response [6]
inactive: Potency [1] | activation [2] -6.24% | outcome [3] | Potency [4] | outcome [5] | Potency [7] | max response [10] -13.7% | activation [12] 0.794% | max response [13] -2.07% | Potency [14] | max response [15] -4.46% | max response [16] -18% | Potency [17] | max response [18] 0.745%
-10.7%: max response [9]

CCOP(=S)(OCC)Oc1nc(Cl)n(C(C)C)n1
inactive: Potency [1] | activation [2] 12.9% | outcome [5] | Potency [8] | activation [11] -5.02% | max response [13] 0.789% | Potency [14] | max response [15] -6.76% | max response [16] 6.35%
10.5%: max response [9]

CCCN(CCC)c1c([N+](=O)[O-])cc(C(F)(F)F)c(N)c1[N+](=O)[O-]
active: Potency [1] 31.6 µM [inhibitor]
inactive: outcome [3]

Nc1cnn(-c2ccccc2)c(=O)c1Cl
inactive: Potency [1] | activation [2] -1.22% | outcome [3] | Potency [4] | outcome [5] | Potency [7] | Potency [8] | max response [10] -7.65% | activity change % (negative = inhibition) [19] -13.7% | activation [11] -0.0509% | activation [12] 6.85% | max response [13] -1.54% | Potency [14] | max response [15] 11.3% | Potency [17] | max response [18] 4.89%
-6.12%: max response [6]
-1.68%: max response [9]

CCOc1nc(C(Cl)(Cl)Cl)ns1
-10.8%: max response [9]
-11.9%: max response [6]
inactive: Potency [1] | outcome [3] | Potency [4] | outcome [5] | Potency [7] | Potency [8] | max response [10] 3.55% | activity change % (negative = inhibition) [19] 11.9% | activation [11] -0.297% | activation [12] 7.64% | max response [13] -0.167% | max response [15] -1.82% | max response [16] -11.1% | Potency [17]

C=CC(=O)OCCCCCC(C)C
active: Potency [7] 31.6 µM
inactive: Potency [1] | outcome [3] | Potency [4] | outcome [5] | Potency [8] | max response [10] -5.23% | activation [11] -4.19% | activation [12] -0.0847% | max response [13] -1.09% | Potency [14] | max response [15] 8.44% | Potency [17] | max response [18] 0.944%
-15.4%: max response [9]
-13.5%: max response [6]

C=C1CC[C@H](O)C/C1=C/C=C1\CCC[C@]2(C)[C@@H]([C@H](C)CCCC(C)C)CC[C@@H]12
active: Potency [1] 15.8 µM [inconclusive]

Clc1ccccc1-c1nnc(-c2ccccc2Cl)nn1
inactive: Potency [1] | outcome [3] | Potency [4] | outcome [5] | Potency [7] | Potency [8] | max response [10] -5.51% | activation [12] 9.84% | max response [13] -0.0144% | max response [15] -3% | max response [16] -8.84%
-1.99%: max response [6]
-19.7%: max response [9]

O=Cc1cccc(Oc2ccccc2)c1
1.81%: max response [9]
6.44%: max response [6]
inactive: Potency [1] | Potency [4] | outcome [5] | Potency [7] | Potency [8] | max response [10] 1.63% | activation [12] -0.398% | max response [13] 4.39% | Potency [14] | max response [15] 2.38% | max response [16] -4.08% | Potency [17] | max response [18] 0.0469%

CCSCc1ccccc1OC(=O)NC
inactive: Potency [1] | activation [2] 1.02% | outcome [3] | Potency [4] | outcome [5] | Potency [7] | Potency [8] | max response [10] -13% | activity change % (negative = inhibition) [19] -8.58% | activation [11] 3.49% | activation [12] 0.553% | max response [13] -0.372% | Potency [14] | max response [15] -3.42% | max response [16] -9.67% | Potency [17] | max response [18] 0.0425%
-16.4%: max response [6]
-7.11%: max response [9]

CC1=C(C(=O)Nc2ccccc2)SCCO1
-5.88%: max response [9]
inactive: Potency [20] | activation [2] -5.7% | outcome [3] | Potency [4] | outcome [5] | Potency [7] | Potency [8] | max response [10] -6.74% | activity change % (negative = inhibition) [19] 3.71% | max response [13] -3.16% | max response [15] -4.21% | max response [16] -15.4% | Potency [17]
-2.97%: max response [6]

CCOc1ccc(C(C)(C)COCc2cccc(Oc3ccccc3)c2)cc1
inactive: Potency [1] | activation [2] -0.996% | outcome [3] | Potency [4] | outcome [5] | max response [10] -7.6% | activity change % (negative = inhibition) [19] 2.33% | activation [11] -0.0413% | activation [12] 1.55% | max response [13] -1.64% | max response [15] -4.24% | max response [16] -6.28% | Potency [17]
-7.02%: max response [9]

— PubChem BioAssay (NCATS)
